In PubChem BioAssay AID504660 (National Center for Advancing Translational Sciences (NCATS), 2011):
Screen size: about 360,000 compounds; about 3,700 (1%) were called active. Cut-off read from the data, not from the text of the source: active = activation above about 30%; inactive = the rest. This excerpt belongs to a sample that is enriched for actives.

Biological target: D(1A) dopamine receptor (Homo sapiens) (UniProt P21728)
Experiment: Allosteric Agonists of the Human D1 Dopamine Receptor: qHTS; note: 0% is about no effect
Conditions: HEK293 T-REx D1 cells, calcium flux, agonist mode; at 2 µM; hits give high values
Source text: NIH Chemical Genomics Center [NCGC] NIH Molecular Libraries Probe Centers Network [MLPCN] MLPCN Grant: NS064831-01 Assay Submitter (PI): David Sibley Dopamine receptors (DARs) are involved in the etiology and/or therapy of a number of neuropsychiatric and endocrine disorders. For instance, all receptor-based antiparkinsonian drugs work via stimulating the D1 DAR subtype whereas all FDA-approved antipsychotic agents are antagonists of this receptor. […] There are three different types of allosteric modulators that we are seeking, two of which will stimulate or augment receptor signaling, allosteric agonists and potentiators, while the third, allosteric antagonists, will attenuate receptor signaling. The present primary screening assay measures compound agonism by tracking calcium flux in a […], inducible Hek293 Trex D1 cell line.
Freshly passaged cells are plated in 1536 well black, clear bottom plates at a density of 4000 cells/well in 3 ul of complete media containing 1x tetracycline inducer. After an overnight incubation at […] in 5% CO2, cells are loaded with 2 ul of the no wash Calcium Assay Kit (ABD Bioquest) and incubated at room temperature for 30 to 90 minutes. Agonist read: A 10 cycle (1 second/cycle) baseline measurement is taken and then the FDSS online 1536 pintool delivers 23 nl of compound library (as well as dopamine controls) to the plate. The plate is measured for kinetically at 1 cycle/sec for 180 seconds and is considered to be the agonist portion of the assay (eg, compounds which activate a positive calcium response during this portion are flagged as potential agonists). Following the 180 second read, 1 ul of either an EC20 (positive modulation assay) or EC80 (negative modulation assay) is delivered by an onboard pipette head. Measurements are taken kinetically for an additional 180 seconds.

Sequence of D(1A) dopamine receptor (Homo sapiens) (P21728 whole entry, looked up): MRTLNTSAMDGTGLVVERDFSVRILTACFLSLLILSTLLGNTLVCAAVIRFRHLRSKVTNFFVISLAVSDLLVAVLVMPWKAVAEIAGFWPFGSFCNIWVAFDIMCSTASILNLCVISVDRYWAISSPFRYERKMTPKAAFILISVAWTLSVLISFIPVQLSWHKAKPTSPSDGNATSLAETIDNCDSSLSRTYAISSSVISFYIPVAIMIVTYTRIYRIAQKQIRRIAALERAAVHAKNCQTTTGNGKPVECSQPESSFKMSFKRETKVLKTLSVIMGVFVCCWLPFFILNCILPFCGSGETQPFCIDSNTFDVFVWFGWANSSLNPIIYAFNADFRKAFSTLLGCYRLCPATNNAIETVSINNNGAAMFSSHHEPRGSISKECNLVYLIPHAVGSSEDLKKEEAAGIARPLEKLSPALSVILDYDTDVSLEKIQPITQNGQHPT

| SMILES | activation |
| --- | --- |
| COc1ccc(Br)cc1CNCCc1cccc(Cl)c1 | 34.4% (active) |
| Cc1cc2ccccn2c1C(C[N+](=O)[O-])c1c(F)cccc1Cl (stereo not given) | 0.11% (inactive) |
| COC(=O)N1C(c2ccccc2)C1c1ccccc1 (stereo not given) | 6.43% (inactive) |
| COc1ccc(C(=O)C2CN(C)CC2C(=O)c2ccc(OC)cc2)cc1 (stereo not given) | 4.65% (inactive) |
| CCN1C(=O)C(=Cc2c(C)n(CC(=O)NCC3CCCO3)c3ccccc23)C(=O)N(CC)C1=S (stereo not given) | 8.52% (inactive) |
| CN(C)c1nc(N(C)C)nc(N(C#N)CCCl)n1 | 1.85% (inactive) |
| Cc1ccc(NC(=O)N(Cc2ccc3c(c2)OCO3)C2CCN(Cc3ccccc3)CC2)cc1F | 9.83% (inactive) |
| COc1ccc(-c2nn(CCC#N)cc2C(=O)O)cc1 | 2.02% (inactive) |
| NC(=O)Nc1cccc(C(F)(F)F)c1 | 1.22% (inactive) |
| Cc1ccc(-n2c(/C=C/c3cccc(C(F)(F)F)c3)nc3ccccc3c2=O)cc1 | -0.792% (inactive) |
| CC(Cc1ccccc1)NCCC(c1ccccc1)c1ccccc1 (stereo not given) | 19.9% (inactive) |
| COc1ccccc1N1CCN(C(CNC(=O)Oc2ccccc2)c2cccnc2)CC1 (stereo not given) | 0.177% (inactive) |
| COc1ccc(N=Cc2c(O)n(C)c(=O)[nH]c2=O)cc1 | 2.19% (inactive) |
| CCN1CCN(Cc2cc(OC)c3c(c2)OCO3)CC1 | 3.83% (inactive) |
| COC(=O)C(c1ccccc1)N1CCCCCC1 (stereo not given) | 40% (active) |
| CCN(CC)c1ccc([N+](=O)[O-])c2cccnc12 | 6.86% (inactive) |
| COc1ccc(CN2CCN(c3ccccc3F)CC2)c(OC)c1 | 4.33% (inactive) |
| CC(=O)c1c(O)n(C2CCCCCC2)c(=O)[nH]c1=O | 2.24% (inactive) |
| Cc1cccc(Cn2cccc(C(=O)Nc3ccc4c(c3)OCCO4)c2=O)c1 | 5.25% (inactive) |
| NCC(O)c1ccc(O)cc1 (stereo not given) | 0.942% (inactive) |
| CC(C)c1ccc(O)c(CN2CCN(c3ccccc3)CC2)c1 | 93% (active) |
| CCCCC(=O)N/N=C/c1c(O)n(CC)c(=S)n(CC)c1=O | 71.8% (active) |
| CCCCC(=O)N/N=C/c1c(O)n(-c2ccccc2)c(=O)[nH]c1=O | -0.172% (inactive) |
| COc1ccc(CNCCc2ccc3c(c2)OCO3)c(OC)c1OC | 11.4% (inactive) |
| CCCCC(=O)N/N=C/c1c(O)n(CCC2=CCCCC2)c(=O)[nH]c1=O | 2.44% (inactive) |
| O=C1C2(Cl)C3(Cl)C4(Cl)C(Cl)(Cl)C5(Cl)C3(Cl)C1(Cl)C5(Cl)C24Cl (stereo not given) | 99.6% (active) |
| Oc1cc2c(cc1CN1CCN(c3ccccc3)CC1)OCO2 | 2.23% (inactive) |
| O=C(c1cc2nc(-c3ccccc3)cc(-c3ccccc3)n2n1)N1CCC2(CC1)OCCO2 | 1.75% (inactive) |
| COc1ccc(CNCCc2c[nH]c3ccccc23)cc1OC | 12.6% (inactive) |
| CCCCCCCCCCCCn1ccc(=N)cc1 | 52.6% (active) |
